Hits are enriched below; roughly 21% of the tested compounds scored in any of these assays.
ClpP mod – qHTS Assay for Activators of ClpP; ATP-dependent Clp protease proteolytic subunit (Bacillus subtilis (strain 168)), P80244; purified B. subtilis ClpP, FRET peptide cleavage, 20 min; Potency, µM (doses to about 57.5 µM), for the others: at the highest dose activity change, negative = active; 340,000 tested, 1.9% active; AID 651965, 2013; active = well fitted falling curve with a large enough effect; inconclusive = small, poorly fitted or top-dose-only effect; inactive = no such curve, though single readings can be large or run the other way; note: potency is the fitted concentration of half-maximal effect; the source files actives as falling curves though it sought activators and does not explain the sign; nearly all actives have a fitted effect of over 65% in size
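FRET quenching reversal measured ClpP activation: 10 microg/mL B. subtilis ClpP at pH 8 with the FRET-FV decapeptide, read at 430 nm after 320 nm excitation. The 20-min minus 0-min signal was scaled between DMSO/no-enzyme wells and ADEP (5.8 microM final).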
DRD3 agonist – agonists of human D3 dopamine receptor. 410,000 tested, 0.58% active. D3R DiscoveRx beta-arrestin cells, luminescence, 90 min. max activation, %; in the data active = max activation above about 30%; note: 0% is about no effect
Target sequence (P35462 whole entry, looked up): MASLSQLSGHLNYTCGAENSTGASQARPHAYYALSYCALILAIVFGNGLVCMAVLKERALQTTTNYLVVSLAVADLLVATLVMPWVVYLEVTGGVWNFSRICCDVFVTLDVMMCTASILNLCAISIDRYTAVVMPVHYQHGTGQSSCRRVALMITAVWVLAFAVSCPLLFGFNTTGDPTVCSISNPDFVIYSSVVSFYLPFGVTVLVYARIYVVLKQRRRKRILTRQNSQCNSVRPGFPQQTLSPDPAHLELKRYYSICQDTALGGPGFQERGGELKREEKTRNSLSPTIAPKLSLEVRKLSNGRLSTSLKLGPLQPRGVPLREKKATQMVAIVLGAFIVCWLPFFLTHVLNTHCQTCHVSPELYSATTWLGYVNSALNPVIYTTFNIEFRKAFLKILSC
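Agonist-mode cell screen: cells plated at 1500/well and incubated overnight at 37 °C, then exposed to library compounds for 90 min at 37 °C. Detection reagent was added for 30–60 min at room temperature, and luminescence was read.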
IL-1B inflam inh – inhibitors of inflammasome signaling (IL-1 beta secretion); activity change, % at 57.5 µM; 360,000 tested, 4.7% active; THP-1 LPS/ATP IL-1B secretion, AlphaLISA, 16 h; hits give low values; AID 743279; in the data active = activity change below about -50%; inconclusive = mostly about -30% to -49%; note: % is set by controls: 0 for no effect and ±100 for the full control effect
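Secreted IL-1B measured by AlphaLISA bead assay after 16 h compound exposure of THP-1 cells; compounds (final up to 57.5 uM) added 1 h before LPS (250 ng/mL) and ATP (1.25 mM) stimulation; lower signal means less secretion.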
DRD3 antagonist – D3 dopamine receptor (human) antagonism; P35462; D3R cells, DiscoveRx beta-arrestin luminescence, antagonist mode; hits give low values; max response, negative = inhibition, %; 360,000 tested, 2.5% active; AID 652054; in the data active = max response below about -50%; inconclusive = no clear call, values can overlap the other calls; note: % is set by controls: 0 for no effect and ±100 for the full control effect
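Cells plated overnight at 1500 cells/well, then exposed to library compounds with dopamine controls for 90 minutes at 37 degrees C. DiscoveRx reagent added for 30–60 minutes at room temperature; luminescence read, quantitative HTS format.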
DT40 TDP1 no CPT – qHTS for Inhibitors of human tyrosyl-DNA phosphodiesterase 1 (TDP1): qHTS in cells in absence of CPT; Potency, µM (top dose mostly 46.2 µM), for inactives: top-dose activity change, negative = growth inhibition, hits mostly inhibitors; DT40 Tdp1-/- hTDP1 cells, no CPT, ATP luminescence, 48 h; 420,000 tested, 15% active; note: potency is the fitted concentration of half-maximal effect; % is set by controls: 0 for no effect and ±100 for the full control effect; nearly all actives have a fitted effect of over 55% in size
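Chicken DT40 Tdp1-/- cells stably complemented with human TDP1 were seeded at 400 cells/well with DMSO in place of 20 nM camptothecin. After compound pinning, cells grew at least 48 hr at 37 °C; viability read by CellTiter-Glo luminescence.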
TDP1 cell CPT – growth inhibition of DT40 Tdp1-/-;hTDP1 cells with camptothecin (screen for TDP1 inhibitors); chicken DT40 Tdp1-/-;hTDP1 cells + 20 nM CPT, ATP luminescence, 48 h; Potency, µM (series often up to 46.2 µM), for inactives: top-dose activity change, negative = growth inhibition, most hits filed as inhibitors; 420,000 tested, 12% active; note: potency is the fitted concentration of half-maximal effect; % is set by controls: 0 for no effect and ±100 for the full control effect; nearly all actives have a fitted effect of over 55% in size
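Chicken DT40 Tdp1-/- cells stably complemented with human TDP1 were seeded at 400 cells/well in medium containing 20 nM camptothecin, exposed to pin-transferred compounds, and grown at 37 °C for at least 48 hr. Viability was read as ATP luminescence.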
* hit, by the source's call. Unless noted, calls come from the whole dose curve; as a rule, active = well fitted inhibition curve with a large enough effect; inconclusive = small, poorly fitted or top-dose-only effect; inactive = flat fitted curve, though single readings scatter.

What do the screens show for `Cc1ccc(NC(=O)[C@H](NC(=O)[C@@H]2Cc3ccccc3CN2)c2ccccc2)cc1`?
ClpP mod: -4%; DRD3 agonist: -18; IL-1B inflam inh: -12; DRD3 antagonist: -100*; DT40 TDP1 no CPT: 1%; TDP1 cell CPT: -12%

What do the screens show for `COc1ccc(C(=O)c2cn(Cc3ccccc3)c3ccccc3c2=O)cc1OC`?
ClpP mod: -2%; DRD3 agonist: -12; DT40 TDP1 no CPT: inconclusive; TDP1 cell CPT: 21µM*

How did COc1cccc(-c2noc(-c3ccc(Br)o3)n2)c1 do in these assays?
DRD3 agonist: 3; IL-1B inflam inh: 19; DRD3 antagonist: 1; DT40 TDP1 no CPT: 1%; TDP1 cell CPT: 3%

Results for Cc1ccc(NC(=O)Cn2ccc(=O)[nH]c2=O)cc1 ?
DRD3 agonist: 5; IL-1B inflam inh: 21; DRD3 antagonist: 1; DT40 TDP1 no CPT: 3%; TDP1 cell CPT: 4%

How did Cc1ccc(-c2nc3ccc(Br)cn3c2Cc2ccsc2)cc1 do in these assays?
ClpP mod: -3%; DRD3 agonist: 1; IL-1B inflam inh: 0; DRD3 antagonist: 10; DT40 TDP1 no CPT: 23µM*; TDP1 cell CPT: 15µM*

How did COc1cccc(C(=O)N2C(C(C)C)COc3cc(Br)ccc3S2(=O)=O)c1 (configuration not stated) do in these assays?
ClpP mod: -2%; DRD3 agonist: -3; IL-1B inflam inh: 65; DRD3 antagonist: 3; DT40 TDP1 no CPT: 23µM*; TDP1 cell CPT: 26µM*

Results for Nc1nc(N)c2cc(Sc3cccc(C(F)(F)F)c3)ccc2n1 ?
ClpP mod: 4%; DRD3 agonist: -6; IL-1B inflam inh: inconclusive; DRD3 antagonist: 3; DT40 TDP1 no CPT: 1.3µM*; TDP1 cell CPT: 9.2µM*

Results for Cc1ccc(NC(=O)Cn2cnc3cc([N+](=O)[O-])ccc3c2=O)cc1 ?
DRD3 agonist: -1; IL-1B inflam inh: 1; DRD3 antagonist: -5; DT40 TDP1 no CPT: -13%; TDP1 cell CPT: -18%

Results for O=C(C[n+]1ccc(C(=O)c2ccccc2)cc1)Nc1ccc(C(F)(F)F)cc1 ?
DRD3 agonist: -13; IL-1B inflam inh: -60*; DRD3 antagonist: -11; DT40 TDP1 no CPT: 16µM*; TDP1 cell CPT: 23µM*

How did O=C(CC1NC(=O)NC1=O)Nc1cccc2ccccc12 (configuration not stated) do in these assays?
ClpP mod: -1%; DRD3 agonist: 1; IL-1B inflam inh: 0; DRD3 antagonist: 32; DT40 TDP1 no CPT: 16%; TDP1 cell CPT: 2%

What do the screens show for `CC1=CC(C)(C)n2c(O)c(N=NC(N)=S)c3cccc1c32`?
ClpP mod: 0%; DRD3 agonist: -7; IL-1B inflam inh: 0; DRD3 antagonist: -13; DT40 TDP1 no CPT: inconclusive; TDP1 cell CPT: inconclusive

Results for O=S(=O)(NCC1CCCO1)c1ccc(S(=O)(=O)N(Cc2ccccc2F)C2CCCCC2)cc1 (configuration not stated) ?
ClpP mod: -2%; DRD3 agonist: 1; IL-1B inflam inh: -8; DRD3 antagonist: -10; DT40 TDP1 no CPT: inconclusive; TDP1 cell CPT: 13µM*

What do the screens show for `CCS(=O)(=O)c1ccc2oc(SCC(=O)NCCC3=CCCCC3)nc2c1`?
ClpP mod: -2%; DRD3 agonist: 11; IL-1B inflam inh: 6; DRD3 antagonist: -51*; DT40 TDP1 no CPT: -7%; TDP1 cell CPT: 8%
